Test [1] deals with Progesterone receptor (Homo sapiens) (UniProt P06401). The experiment in a line: qHTS assay to identify small molecule agonists of the progesterone receptor (PR) signaling pathway (AID 1346784; calls by dose curve; also: nearly all actives have a fitted effect of over 30% in size). Put shortly: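 HEK 293T PR-UAS-bla reporter cells, 2% charcoal-stripped FBS; 6 hr settle at 37C/5% CO2, compound (DMSO) 16 hr, LiveBLAzer B/G FRET substrate 2 hr RT, fluorescence intensity read.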
(In general: qHTS replaces the single test concentration by a dilution series.)

The target is the same in test [2]. Nature of the test: qHTS assay to identify small molecule antagonists of the progesterone receptor (PR) signaling pathway (AID 1346795; active = well fitted inhibition curve with a large enough effect in the signal ratio in the repeat runs, not every such curve was filed as active; the % refers to the signal ratio; also: potency is read from the fitted curve at half-maximal effect). The method, boiled down:
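Beta-lactamase reporter, HEK293T PR-UAS-bla line; 2% charcoal-stripped FBS; 6 hr pre-incubation, 37C/5% CO2. Compound + R5020 1 nM final, 16 hr. LiveBLAzer B/G FRET substrate, 2 hr RT; fluorescence intensity read.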

Test [3] is described as follows: qHTS assay to identify small molecule antagonists of the progesterone receptor (PR) signaling pathway - cell viability counter screen (AID 1346798). Also: series mostly up to about 92 µM; nearly all actives have a fitted effect of over 50% in size. Put shortly:
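Luminescence readout (CellTiter-Glo, 30 min, RT) of viability in PR-UAS-bla HEK293T cells exposed to compound and R5020 agonist for 16 hr at 37C, 5% CO2; run in the same wells as the beta-lactamase reporter read.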

Test [4] is described as follows: qHTS assay to identify small molecule agonists of the progesterone receptor (PR) signaling pathway - cell viability counter screen (AID 1346799; calls by dose curve; also: nearly all actives have a fitted effect of over 45% in size). The method, boiled down: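 HEK293T PR-UAS-bla, 3,000 cells/well, 2% charcoal-stripped FBS; 6 h settle, compound 16 h at 37C/5% CO2; LiveBLAzer 2 h RT, then CellTiter-Glo 30 min RT, luminescence read.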
A short description of test [5]: qHTS assay to identify small molecule antagonists of the TGF-beta/Smad signaling pathway - cell viability counter screen (AID 1346824). Also: nearly all actives have a fitted effect of over 50% in size. Put shortly:
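SBE-bla HEK 293T cells were plated overnight at 37 C, then given compounds in DMSO plus TGF-beta1 (added as 0.25 ng/mL solution) for 5 hr. After the bla read, CellTiter-Glo was added to the same wells and luminescence read after 30 min at room temperature.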

Test [6] in a line: qHTS assay to identify small molecule agonists of the TGF-beta/Smad signaling pathway - cell viability counter screen (AID 1346829). Also: top concentration of the series differs between compounds; nearly all actives have a fitted effect of over 45% in size. Put shortly: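 CellTiter-Glo luminescence readout; SBE-bla HEK 293T cells, overnight plating, compound 5 hr at 37 C/5% CO2, then bla substrate 2 hr RT, then CellTiter-Glo 30 min RT.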
A short description of test [7]: qHTS assay to identify small molecule agonists of the TGF-beta/Smad signaling pathway (AID 1346859; active = well fitted activation curve with a large enough effect in the signal ratio in the repeat runs, not every such curve was filed as active; the % refers to the signal ratio; also: series mostly up to about 77 µM). The method, boiled down: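 Read-out: fluorescence at 460 and 530 nm (405 nm excitation) after a 2 hr room-temperature incubation with beta-lactamase FRET substrate. SBE-bla HEK 293T cells had been treated with test compounds for 5 hr at 37 C.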
The target of test [8] is Thyrotropin-releasing hormone receptor (Homo sapiens) (UniProt P34981). The experiment in a line: qHTS assay to identify small molecule agonists of the thyrotropin-releasing hormone receptor (TRHR) signaling pathway (AID 1346891; calls by dose curve;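 also: HEK293 cells expressing TRHR with calcium dye readout; series mostly up to about 58 µM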). The method, boiled down: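 HEK293/TRHR cells, 1500 per well, 18 h 37 °C; Ca dye 2 h 37 °C; pin-tool compound addition (agonist mode); kinetic fluorescence 3 min, 1 s reads; 15 concentrations, triplicate.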
Chain of Thyrotropin-releasing hormone receptor (Homo sapiens) (P34981 whole entry, looked up): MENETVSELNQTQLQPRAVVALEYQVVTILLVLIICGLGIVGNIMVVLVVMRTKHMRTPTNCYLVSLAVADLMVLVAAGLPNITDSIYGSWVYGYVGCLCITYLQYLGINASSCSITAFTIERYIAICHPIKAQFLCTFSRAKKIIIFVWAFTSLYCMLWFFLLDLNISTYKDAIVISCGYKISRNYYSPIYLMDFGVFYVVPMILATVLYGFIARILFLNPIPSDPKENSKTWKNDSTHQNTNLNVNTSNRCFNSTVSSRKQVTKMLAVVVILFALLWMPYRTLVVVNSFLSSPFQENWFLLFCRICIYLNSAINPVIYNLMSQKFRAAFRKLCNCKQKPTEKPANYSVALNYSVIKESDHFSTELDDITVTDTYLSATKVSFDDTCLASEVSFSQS

Test [9] is described as follows: Human pregnane X receptor (PXR) small molecule agonists, qHTS cell viability counter screen (AID 1346977). Also: nearly all actives have a fitted effect of over 50% in size. The method, boiled down: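 Fluorescence read-out (CellTiter-Fluor) of viability in PXR-Luc HepG2 cells, multiplexed with the luciferase agonist read. Compounds in DMSO added after 5hr plating; 24hr total exposure at 37C, 5% CO2.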
Test [10] can be described thus: Caspase-3/7 induction in HepG2 cells by small molecules, qHTS assay (AID 1346978). Also: nearly all actives have a fitted effect of over 15% in size. Put shortly:
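Wild-type HepG2 cells (2,000/well) were settled 5 h at 37 C, 5% CO2, then exposed to compounds in DMSO for 17 h. Caspase-3/7 activity was read by luminescence 30 min after adding Caspase-Glo 3/7 reagent at room temperature.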

Test [11] can be described thus: Caspase-3/7 induction in CHO-K1 cells by small molecules, qHTS cell viability counter screen (AID 1346979). Also: nearly all actives have a fitted effect of over 35% in size. Also: potency is read from the fitted curve at half-maximal effect. Put shortly:
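CHO-K1 wt, 1,500 cells/well; 5hr pre-incubation 37C/5% CO2; compound pin transfer (DMSO); 16hr exposure; CellTiter-Fluor added, 1hr, fluorescence read.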

Test [12] can be described thus: Caspase-3/7 induction in HepG2 cells by small molecules, qHTS cell viability counter screen (AID 1346981). Also: nearly all actives have a fitted effect of over 30% in size. Also: potency is read from the fitted curve at half-maximal effect. Put shortly: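 Steps: seed 2,000 HepG2 cells per well; incubate 5 hr at 37 C; pin-add compounds in DMSO; incubate 16 hr; add CellTiter-Fluor; after 1 hr at 37 C and 5% CO2, read fluorescence.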
In test [13] the target is Nuclear receptor subfamily 1 group I member 2 (Homo sapiens) (UniProt O75469). The experiment in a line: Human pregnane X receptor (PXR) small molecule agonists, qHTS assay (AID 1346982). Also: nearly all actives have a fitted effect of over 35% in size. Put shortly: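 Agonist mode qHTS: PXR-Luc HepG2 cells plated 5 hr before DMSO-dissolved compounds were pinned in, cultured 24 hr at 37 C, 5% CO2; ONE-Glo luminescence readout.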
Chain of Nuclear receptor subfamily 1 group I member 2 (Homo sapiens) (O75469 whole entry, looked up): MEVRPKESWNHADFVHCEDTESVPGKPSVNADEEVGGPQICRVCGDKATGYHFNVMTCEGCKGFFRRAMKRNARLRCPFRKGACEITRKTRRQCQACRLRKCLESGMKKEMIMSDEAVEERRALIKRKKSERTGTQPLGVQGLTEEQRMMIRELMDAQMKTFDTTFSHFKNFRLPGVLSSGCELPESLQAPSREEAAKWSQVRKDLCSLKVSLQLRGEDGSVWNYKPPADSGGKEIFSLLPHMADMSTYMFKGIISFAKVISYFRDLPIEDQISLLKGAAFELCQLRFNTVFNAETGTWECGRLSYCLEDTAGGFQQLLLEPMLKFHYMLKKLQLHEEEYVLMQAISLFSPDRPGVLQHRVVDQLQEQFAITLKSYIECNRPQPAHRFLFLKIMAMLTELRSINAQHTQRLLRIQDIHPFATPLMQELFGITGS
Test [14] deals with Cytochrome P450 2D6 (Homo sapiens) (UniProt P10635). Nature of the test: Cytochrome P450 Family 2 Subfamily D Member 6 (CYP2D6) small molecule antagonists: luciferase reporter qHTS assay (AID 1671196). Also: nearly all actives have a fitted effect of over 50% in size. Also: potency is read from the fitted curve at half-maximal effect. The method, boiled down:
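P450-Glo format: CYP2D6 converts a proluciferin substrate to luciferin in an NADPH-driven reaction lasting 1 h at room temperature. Light output, proportional to CYP2D6 activity, reflects interference by test chemicals.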
(In general: A reporter such as luciferase makes a cellular process visible.)

Test [15] concerns the target Cytochrome P450 2C19 (Homo sapiens) (UniProt P33261). The experiment in a line: Cytochrome P450 Family 2 Subfamily C Member 19 (CYP2C19) small molecule antagonists: luciferase reporter qHTS assay (AID 1671197). Also: nearly all actives have a fitted effect of over 65% in size. Also: potency is read from the fitted curve at half-maximal effect. The method, boiled down:
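Enzyme-substrate mix with proluciferin substrate (P450-Glo CYP2C19 system) preincubated with compounds 10 min at room temperature; NADPH regeneration solution added, 37C for 1 h; detection reagent stops reaction, luminescence read after 20 min. Ketoconazole positive control.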

The target in test [16] is Thyrotropin-releasing hormone receptor (Homo sapiens) (UniProt P34981). Nature of the test: qHTS assay to identify small molecule antagonists of the thyrotropin-releasing hormone receptor (TRHR) signaling pathway (AID 1346877; active = well fitted inhibition curve with a large enough effect in the repeat runs, not every such curve was filed as active; also: series mostly up to about 51 µM). Put shortly:
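Cells (TRHR-HEK293) are plated and kept 18 h at 37 °C/5% CO2. A calcium-sensitive dye is added for 2 h, compound follows for 5 min at room temperature, and TRH is then given at 1 nM final.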

The nature of test [17]: Caspase-3/7 induction in CHO-K1 cells by small molecules, qHTS assay (AID 1346980). Also: nearly all actives have a fitted effect of over 15% in size. The method, boiled down:
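Wild-type cells were seeded at 1,500 per well and settled 5 hr at 37 C, 5% CO2, then exposed to DMSO-dissolved compounds for 17 hr. Caspase-Glo 3/7 reagent was added, and luminescence was read after 30min at room temperature.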

Test [18] deals with Nuclear receptor subfamily 1 group I member 2 (Rattus norvegicus) (UniProt Q9R1A7). The experiment in a line: Rat pregnane X receptor (rPXR) activation by small molecules, qHTS assay (AID 1346983). Also: nearly all actives have a fitted effect of over 20% in size. As to conditions: rPXR luciferase reporter cells, One-Glo luminescence, 24 h; stronger effect = higher value. Put shortly: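 Cell-based rPXR luciferase reporter assay, 2,000 cells per well, rested 5hr at 37 C before compound addition in DMSO, then 24 hr at 37 C. One-Glo reagent was added and luminescence read after 30 min at room temperature.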
Chain of Nuclear receptor subfamily 1 group I member 2 (Rattus norvegicus) (Q9R1A7 whole entry, looked up): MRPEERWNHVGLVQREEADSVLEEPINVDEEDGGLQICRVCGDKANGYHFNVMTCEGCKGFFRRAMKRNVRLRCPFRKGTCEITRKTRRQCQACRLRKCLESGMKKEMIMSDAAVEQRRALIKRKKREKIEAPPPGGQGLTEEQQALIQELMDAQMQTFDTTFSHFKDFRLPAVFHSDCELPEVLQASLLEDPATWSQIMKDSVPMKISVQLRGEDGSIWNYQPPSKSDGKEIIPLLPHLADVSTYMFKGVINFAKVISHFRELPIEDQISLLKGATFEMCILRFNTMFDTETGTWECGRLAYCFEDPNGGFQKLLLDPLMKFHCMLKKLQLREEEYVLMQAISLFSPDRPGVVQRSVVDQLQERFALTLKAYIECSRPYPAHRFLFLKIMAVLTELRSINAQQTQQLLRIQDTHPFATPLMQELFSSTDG

The target of test [19] is Nuclear receptor subfamily 1 group I member 2 (Homo sapiens) (UniProt O75469). The experiment in a line: CYP3A4 induction through human pregnane X receptor (PXR) by small molecules, qHTS assay (AID 1346984). Also: nearly all actives have a fitted effect of over 40% in size. Put shortly: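 Steps: seed DPX-2 cells, 5 hr at 37C; pin-transfer compounds; 24 hr at 37C; add Luciferin-IPA (3uM final), 3 hr at 37C; add One-Glo, 30 min RT; read luminescence.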

Values joined by “and” are separate entries in the source; they are usually repeats but may differ in a detail not shown here. Equal values may be shown once. Records with an inconclusive call do not appear. More than one record can exist for a structure, and the calls need not agree. Active and inactive are the calls of the source. Unless noted, calls follow the shape of the dose curve; as a rule, active = well fitted curve in the direction sought with a large enough effect in the repeat runs; inconclusive = weak or mixed curves; inactive = no such curve, though single readings can be large; an effect the other way counts as inactive or inconclusive.
% is scaled to controls: 0 for no effect and ±100 for the full control effect.

Chain of Progesterone receptor (Homo sapiens) (P06401 whole entry, looked up): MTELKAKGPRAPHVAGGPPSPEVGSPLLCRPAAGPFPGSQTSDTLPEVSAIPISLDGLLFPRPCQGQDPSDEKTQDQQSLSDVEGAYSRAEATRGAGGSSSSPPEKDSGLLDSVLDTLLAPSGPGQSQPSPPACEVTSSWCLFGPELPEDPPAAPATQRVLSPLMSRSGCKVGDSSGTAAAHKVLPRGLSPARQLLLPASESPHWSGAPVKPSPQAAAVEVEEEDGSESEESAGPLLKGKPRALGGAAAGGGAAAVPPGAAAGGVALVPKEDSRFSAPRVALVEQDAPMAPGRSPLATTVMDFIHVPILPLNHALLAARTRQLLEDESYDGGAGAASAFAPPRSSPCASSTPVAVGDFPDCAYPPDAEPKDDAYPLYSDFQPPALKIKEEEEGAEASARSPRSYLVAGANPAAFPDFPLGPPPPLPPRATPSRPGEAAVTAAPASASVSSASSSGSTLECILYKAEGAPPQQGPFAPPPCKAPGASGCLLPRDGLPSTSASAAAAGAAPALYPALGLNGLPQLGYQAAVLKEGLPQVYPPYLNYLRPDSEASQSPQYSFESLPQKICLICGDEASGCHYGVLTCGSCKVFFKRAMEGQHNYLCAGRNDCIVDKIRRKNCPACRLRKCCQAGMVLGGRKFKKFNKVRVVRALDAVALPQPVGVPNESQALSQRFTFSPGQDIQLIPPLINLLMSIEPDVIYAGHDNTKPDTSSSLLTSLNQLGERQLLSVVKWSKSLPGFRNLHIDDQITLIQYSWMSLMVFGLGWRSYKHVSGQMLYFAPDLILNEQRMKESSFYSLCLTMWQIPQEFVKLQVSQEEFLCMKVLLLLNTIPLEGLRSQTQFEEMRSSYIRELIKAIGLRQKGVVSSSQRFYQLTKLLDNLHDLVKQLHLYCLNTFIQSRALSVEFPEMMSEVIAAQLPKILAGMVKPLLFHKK
Chain of Cytochrome P450 2C19 (Homo sapiens) (P33261 whole entry, looked up): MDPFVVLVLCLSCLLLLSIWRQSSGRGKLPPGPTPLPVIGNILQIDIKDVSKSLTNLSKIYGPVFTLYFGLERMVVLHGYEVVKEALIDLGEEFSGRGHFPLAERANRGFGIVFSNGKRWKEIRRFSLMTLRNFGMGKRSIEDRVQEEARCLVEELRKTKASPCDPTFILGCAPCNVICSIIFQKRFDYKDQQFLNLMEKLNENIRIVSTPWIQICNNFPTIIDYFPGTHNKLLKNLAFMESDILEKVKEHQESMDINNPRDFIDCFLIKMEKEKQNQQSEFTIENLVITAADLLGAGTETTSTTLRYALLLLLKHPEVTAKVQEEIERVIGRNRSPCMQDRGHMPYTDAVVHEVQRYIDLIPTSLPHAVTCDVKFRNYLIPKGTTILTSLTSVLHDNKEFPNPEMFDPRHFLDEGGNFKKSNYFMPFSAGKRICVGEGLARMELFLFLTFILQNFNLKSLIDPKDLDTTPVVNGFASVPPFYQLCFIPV
Chain of Cytochrome P450 2D6 (Homo sapiens) (P10635 whole entry, looked up): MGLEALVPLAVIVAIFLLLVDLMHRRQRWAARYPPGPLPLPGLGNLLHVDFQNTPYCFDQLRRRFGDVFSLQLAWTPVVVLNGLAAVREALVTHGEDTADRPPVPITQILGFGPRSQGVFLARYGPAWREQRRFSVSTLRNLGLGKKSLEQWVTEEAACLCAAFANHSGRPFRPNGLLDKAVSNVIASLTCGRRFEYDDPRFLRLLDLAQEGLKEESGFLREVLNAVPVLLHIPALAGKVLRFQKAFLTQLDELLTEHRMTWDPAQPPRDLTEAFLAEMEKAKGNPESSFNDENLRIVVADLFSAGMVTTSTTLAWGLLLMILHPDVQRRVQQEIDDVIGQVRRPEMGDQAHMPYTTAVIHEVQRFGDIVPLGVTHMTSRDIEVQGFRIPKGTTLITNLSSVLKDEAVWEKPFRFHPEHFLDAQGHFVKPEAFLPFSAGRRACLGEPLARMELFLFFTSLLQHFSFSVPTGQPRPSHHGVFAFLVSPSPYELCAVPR

Take `OC[C@]1(O)OC[C@@H](O)[C@H](O)[C@@H]1O`: the Potency result in test [1], in [2], in [3], in test [4], in test [5] and in [9] was “inactive” throughout. In addition, the Potency result in test [10], in test [11], in [12], in test [13], in test [14] and in test [15] was “inactive” throughout. In addition, the compound was called inactive in test [6], in [7] and in test [8].

For the compound `Nc1c[n+](N2CCOCC2)no1`, the Potency entry in test [1], in [2], in test [3], in [4], in [5] and in test [10] was “inactive” each time. Besides, the Potency result in test [11], in test [13], in test [14] and in test [15] was “inactive” in each case. For the same compound, the call in [6], in test [7], in test [16], in test [8] and in [17] was inactive.

As to `NC(=O)COCCN1CCN(C(c2ccccc2)c2ccc(Cl)cc2)CC1` (stereo not given), the Potency result in test [1], in test [2], in test [3], in [4], in test [5] and in test [9] was “inactive” throughout. The Potency entry in [10], in test [12], in [13], in test [14] and in test [15] was “inactive” each time. The call in test [6], in [7], in test [16], in test [8] and in test [17] was inactive.

For the compound `COC(=O)C1=C(C)NC(C)=C(C(=O)OC)C1c1ccccc1[N+](=O)[O-]`, the Potency result in test [1], in [3], in test [4], in test [5] and in [10] was “inactive” in each case. Besides, the Potency in test [2] was 23.7 µM (active); in test [11] it was 48.6 µM (active) and 26.6 µM (active); in [12] it was 30.7 µM (active) and inactive. The outcome in test [6], in test [7], in [16], in [8] and in [17] was inactive.

`CC(=O)N(CC(O)CO)c1c(I)c(C(=O)NCCO)c(I)c(C(=O)NCC(O)CO)c1I` (stereo not given): the Potency result in [1], in [2], in [3], in [4], in [5] and in test [10] was “inactive” in each case. Also, the Potency result in test [12], in test [13], in test [14] and in test [15] was “inactive” throughout. In addition, the result in test [6], in [7], in test [16], in [8] and in [17] was inactive.

Consider `c1cnc(N2CCN(Cc3ccc4c(c3)OCO4)CC2)nc1`, for which the Potency entry in [1], in [2], in test [3], in test [4], in test [5] and in test [10] was “inactive” each time. In addition, the Potency entry in test [11], in test [12] and in [13] was “inactive” each time. Also, the outcome in test [6], in [7], in test [16], in test [8] and in test [17] was inactive. The Potency in test [14] was 1.23 µM (active); in test [15], 3.47 µM (active).

For the compound `CCOC(=O)Nc1ccc(NCc2ccc(F)cc2)nc1N`, the Potency entry in test [1], in test [2], in test [3], in [4], in test [5] and in test [9] was “inactive” each time. Further, the Potency entry in test [10], in test [11], in test [12], in test [13] and in test [19] was “inactive” in each case. Also, the outcome in [6], in test [7] and in test [17] was inactive. In test [18], the max activation is 1.97% (inactive). The Potency in [14] was 3.09 µM (active); in [15], 11 µM (active).

Regarding `CC/C=C\CCOC(C)=O`, the Potency result in [1], in [2], in test [3], in [4], in [5] and in test [10] was “inactive” throughout. The Potency result in test [11], in test [12], in test [13] and in [15] was “inactive” in each case. The call in test [6], in [7] and in test [17] was inactive.
